Only some compounds are listed: those with a hit (about 12% of all), similar ones and a draw of the others.
Pf growth 96h: inhibits malaria parasite growth, 96 h; 6.9% of 320,000 active; Potency, µM (highest dose often 28.7 µM), most hits filed as inhibitors; P. falciparum luciferase reporter growth, 96 h
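Parasite growth measured via integrated firefly luciferase reporter in P. falciparum. Infected erythrocytes at 2% hematocrit, 0.05% parasitemia final were treated 96 hours at 37 C under 5% CO2, and luminescence was read.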
Pf growth 48h: P. falciparum growth inhibition at 48 hours (one generation). 5.9% of 310,000 active. Potency, µM (titrated, usually from 28.7 µM), most hits filed as inhibitors. AID 504832. P. falciparum luciferase growth in erythrocytes, 48 h
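First compound was added to culture medium, then infected red cells at 0.1% parasitemia and 2% hematocrit (final). After incubation at 37 C under 5% CO2, luciferase detection reagent was dispensed and light output recorded.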
SARS PLpro yeast: blocks SARS-CoV papain-like protease in a yeast assay | S. cerevisiae expressing SARS-CoV PLpro, growth rescue | Potency, µM (series often up to 32.9 µM), hits mostly activators | 0.19% of 330,000 active | AID 485353; calls by dose curve; also: nearly all actives have a fitted effect of over 55% in size
AmpC inh no detg: blocks E. coli AmpC beta-lactamase in detergent-free assay. Potency, µM (top dose mostly 57.1 µM), hits mostly inhibitors. 0.52% of 330,000 active. AmpC nitrocefin hydrolysis, absorbance 480 nm, 0.0001% Triton; also: nearly all actives have a fitted effect of over 20% in size
Target sequence (P00811 whole entry, looked up): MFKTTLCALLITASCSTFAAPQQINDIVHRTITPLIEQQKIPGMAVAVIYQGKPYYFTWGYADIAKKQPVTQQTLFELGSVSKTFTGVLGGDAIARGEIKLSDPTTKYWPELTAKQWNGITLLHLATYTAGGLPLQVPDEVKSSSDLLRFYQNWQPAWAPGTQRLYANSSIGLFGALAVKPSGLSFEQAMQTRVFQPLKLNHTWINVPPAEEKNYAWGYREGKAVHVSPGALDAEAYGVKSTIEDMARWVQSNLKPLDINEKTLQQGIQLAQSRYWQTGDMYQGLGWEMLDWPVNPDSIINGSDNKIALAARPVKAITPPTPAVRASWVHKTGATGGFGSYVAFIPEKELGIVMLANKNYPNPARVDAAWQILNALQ
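AmpC (5.3 nM in the dispensed reagent) in 20 mM phosphate pH 7.0 with 0.01% (detergent screen) or 0.0001% Triton X-100 was preincubated with compounds for 15 min at room temperature. Nitrocefin was then added from an 800 uM solution, and hydrolysis was followed at 480 nm.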
Sm TGR inh: inhibitors of Schistosoma mansoni thioredoxin glutathione reductase; Q962Y6; purified TGR, DTNB reduction, TNB absorbance 405 nm; Potency, µM (doses to about 114 µM), usual class: inhibitors; 3% of 360,000 active; AID 485364; also: nearly all actives have a fitted effect of over 60% in size
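Kinetic colorimetric format: TGR-catalysed, NADPH-driven DTNB reduction monitored via TNB absorbance. Enzyme dispensed at 20 nM; compound exposure 15 min at room temperature before reaction start.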
AmpC detergent: AmpC beta-lactamase inhibition with detergent present. P00811. AmpC hydrolysis of nitrocefin, absorbance 480 nm, 0.01% Triton. Potency, µM (titrated, usually from 114 µM), usual class: inhibitors. 0.041% of 370,000 active. AID 485294; also: nearly all actives have a fitted effect of over 25% in size
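20 mM phosphate pH 7.0 + 0.01% (detergent screen) or 0.0001% Triton X-100; 5.3 nM AmpC reagent; cpd preinc 15 min RT; nitrocefin (800 uM stock) to start; A480 q20 s × 4 min; Activity was normalised to no-enzyme and no-compound control wells.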
A number is an active result; [ ] = remark or other dose. Unless noted, calls follow the shape of the dose curve; as a rule, active = well fitted curve in the direction sought with a large enough effect; inconclusive = small, poorly fitted or top-dose-only effect, or another doubt; inactive = no such curve, though single readings can be large; an effect the other way counts as inactive or inconclusive.

`Cc1ccc(NC(=O)Nc2nnc(CSCCOc3ccc(Cl)cc3)s2)cc1` gave Pf growth 96h inconclusive, Pf growth 48h inactive, SARS PLpro yeast inactive, AmpC inh no detg inactive, Sm TGR inh inactive and AmpC detergent inconclusive.
For O=C(c1ccc(S(=O)(=O)c2cccc(Cl)c2)c([N+](=O)[O-])c1)N1CCN(c2ccccn2)CC1 the results were Pf growth 96h inconclusive, Pf growth 48h inconclusive, SARS PLpro yeast inactive, AmpC inh no detg inactive, Sm TGR inh 3.55µM and AmpC detergent inactive.
For Cc1cc(Nc2ccc(F)c(Cl)c2)n2nc(C)nc2n1 the results were Pf growth 96h inactive, Pf growth 48h 3.29µM, SARS PLpro yeast inactive, AmpC inh no detg inactive, Sm TGR inh inactive and AmpC detergent inactive.
Screening COc1ccc(CCNC(=O)CSc2nnc3ccccn23)cc1 returned Pf growth 96h inactive, Pf growth 48h inconclusive, SARS PLpro yeast inactive, AmpC inh no detg inactive, Sm TGR inh inactive and AmpC detergent inactive.
COc1cccc(NC(=O)CCC(=O)N2Cc3ccccc3Oc3ncccc32)c1 was read as Sm TGR inh inactive and AmpC detergent inactive.
For COc1ccc(Cl)cc1NC(=O)CN1c2ccccc2S(=O)(=O)c2ccccc21 the results were Sm TGR inh inactive and AmpC detergent inactive.
Screening Cn1c(CCC(=O)Nc2ccc(F)cc2)nc2cc(S(=O)(=O)N3CCOCC3)ccc21 returned Pf growth 96h inconclusive, Pf growth 48h inactive, SARS PLpro yeast inactive, AmpC inh no detg inactive, Sm TGR inh inactive and AmpC detergent inactive.
CCc1ccc(OC(=O)c2sc3ncn(Cc4cccc(F)c4)c(=O)c3c2C)cc1 was read as Sm TGR inh inactive and AmpC detergent inactive.
`CCc1nn(C(CC)C(=O)NCCCc2ccccc2)c(=O)c2cc3occc3n12` (stereo not given) gave Pf growth 96h inactive, Pf growth 48h inactive, SARS PLpro yeast inactive, AmpC inh no detg inactive, Sm TGR inh inactive and AmpC detergent inactive.
Screening O=C(NCCSCc1ccccc1)C1CCN(S(=O)(=O)Cc2ccccc2)CC1 returned Sm TGR inh inactive and AmpC detergent inactive.
CC(=C/c1ccc(C(C)C)cc1)/C=N/NC(=O)c1ccncc1 was read as Pf growth 96h inconclusive, Pf growth 48h 13µM, SARS PLpro yeast inactive, AmpC inh no detg inactive, Sm TGR inh inactive and AmpC detergent inactive.
`O=C(NCc1ccco1)/C(=C/c1ccco1)NC(=O)c1ccco1` gave Pf growth 96h inactive, Pf growth 48h inactive, SARS PLpro yeast inactive, AmpC inh no detg inactive, Sm TGR inh 25µM and AmpC detergent inactive.
Cc1cc(C(=O)CSCCCn2c(=O)[nH]c3ccccc32)c(C)n1C was read as Pf growth 96h inactive, Pf growth 48h 13µM, SARS PLpro yeast inactive, AmpC inh no detg inactive, Sm TGR inh inactive and AmpC detergent inactive.
Screening Cn1cc(CNCC2CCCO2)c(-c2ccc(Oc3ccccc3)cc2)n1 (stereo not given) returned Pf growth 96h inactive, Pf growth 48h inconclusive, SARS PLpro yeast inactive, AmpC inh no detg inactive, Sm TGR inh inactive and AmpC detergent inactive.
O=C(C1CC(c2ccc(F)cc2)=NO1)N1CCCc2ccccc21 (stereo not given) was read as Pf growth 96h 2.08µM, Pf growth 48h inactive, SARS PLpro yeast inactive, AmpC inh no detg inactive, Sm TGR inh inactive and AmpC detergent inconclusive.
`c1ccn2cc(-c3ccc4c(c3)OCO4)cc2c1` gave Pf growth 96h inactive, Pf growth 48h inconclusive, SARS PLpro yeast inactive, AmpC inh no detg inactive, Sm TGR inh 44.7µM and AmpC detergent inactive.
O=C(NCc1cccnc1)C1CCCN(Cc2cnn(-c3ccccc3)c2-n2cccc2)C1 (stereo not given) was read as Pf growth 96h 11.7µM, SARS PLpro yeast inactive, AmpC inh no detg inactive, Sm TGR inh inactive and AmpC detergent inconclusive.
`COc1ccc(OC)c(S(=O)(=O)NCC(c2ccco2)S(=O)(=O)c2ccccc2)c1` (stereo not given) gave Pf growth 96h inactive, Pf growth 48h inactive, SARS PLpro yeast inactive, AmpC inh no detg inactive, Sm TGR inh 0.32µM and AmpC detergent inactive.
Screening CCCCN(CC)c1nc(N)c(C#N)c(CC#N)c1C#N returned Pf growth 96h 3.3µM, SARS PLpro yeast inactive, AmpC inh no detg inactive, Sm TGR inh inactive and AmpC detergent inconclusive.
COc1ccc(-n2c(-c3ccc(Br)cc3)c[n+]3c2CCc2ccccc2-3)cc1 was read as Pf growth 96h 0.47µM, Pf growth 48h 1.9µM, SARS PLpro yeast inactive, AmpC inh no detg inactive, Sm TGR inh inactive and AmpC detergent inactive.
`O=C(NC1CCCCC1)c1ccc(CNc2ccccc2)o1` gave Pf growth 96h inactive, Pf growth 48h inactive, SARS PLpro yeast inactive, AmpC inh no detg inactive, Sm TGR inh inactive and AmpC detergent inactive.
`Cc1ccc(-n2nc(C(=O)N3CCCCC3C)c(=O)n(C)c2=O)cc1` (stereo not given) gave Sm TGR inh inactive and AmpC detergent inactive.
O=S(=O)(c1ccc2c(c1)C(O)c1ccccc1CC2)C(F)(F)F (stereo not given) was read as Pf growth 96h 3.3µM, Pf growth 48h 7.4µM, SARS PLpro yeast inactive, AmpC inh no detg inactive, Sm TGR inh inactive and AmpC detergent inactive.
`CN(C(=O)Cn1cc(C(F)(F)F)ccc1=O)c1c(N)n(Cc2ccccc2)c(=O)[nH]c1=O` gave Pf growth 96h inactive, Pf growth 48h inactive, SARS PLpro yeast inactive, AmpC inh no detg inactive, Sm TGR inh inactive and AmpC detergent inactive.
Screening CCOC(=O)CSCC(=O)Nc1c(C(=O)C2CC2)oc2ccccc12 returned Pf growth 96h 5.9µM, Pf growth 48h inactive, SARS PLpro yeast inactive, AmpC inh no detg inactive, Sm TGR inh inactive and AmpC detergent inactive.
`Cc1ccc(C2=NN(C(=O)CCl)C(c3cccs3)C2)o1` (stereo not given) gave Pf growth 96h 2.08µM, Pf growth 48h 3.7µM, SARS PLpro yeast inactive, AmpC inh no detg inactive, Sm TGR inh 3.16µM and AmpC detergent inactive.
Screening CCOC(=O)N1CCN(C(=O)c2cccc(-n3c(=S)[nH]c4cc(Cl)ccc4c3=O)c2)CC1 returned Pf growth 96h inactive, Pf growth 48h inactive, SARS PLpro yeast inactive, AmpC inh no detg inactive, Sm TGR inh inactive and AmpC detergent inconclusive.
`CCn1nc([N+](=O)[O-])c(C(C#N)c2nc3cc(C(F)(F)F)ccc3s2)c(Cl)c1=O` (stereo not given) gave Pf growth 96h inactive, SARS PLpro yeast inactive, AmpC inh no detg inactive, Sm TGR inh 4µM and AmpC detergent inconclusive.

Compound activity: PubChem BioAssay, National Center for Advancing Translational Sciences (NCATS)
